Source: PubChem BioAssay (NCATS)
Records with an inconclusive call do not appear. Activity calls are given as the source filed them. Unless noted, the call rests on the fitted dose curve; in most records, active means well fitted curve in the direction sought with a large enough effect; inconclusive means small, poorly fitted or top-dose-only effect, or another doubt; inactive means no such curve, though single readings can be large; an effect the other way counts as inactive or inconclusive.

Key:
[1] = Cell Viability - Jurkat (AID 426;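 active means dose-dependent loss of cell ATP signal giving a full or clear fitted curve, ranked by lower potency value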; further: potency means the concentration at half of the fitted maximal effect); settings: qHTS
Summary of the method: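 Jurkat (clone E6-1, human T-cell leukemia) cells, 5000/well in complete medium, were exposed to compound for 40 hr at 37 °C. Viability was read as intracellular ATP by CellTiter-Glo luminescence; AC50 came from Hill fits of concentration-response data.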

[2] = Cell Viability - Hek293 (AID 427;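 active means compounds whose dose-response curve shows a full or clear partial loss of cell viability, called from curve shape rather than a numeric limit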;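 further: potency means the concentration at half of the fitted maximal effect; cells exposed to compound for 40 hours at 37 °C before reading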); settings: qHTS
Summary of the method: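 qHTS, human embryonic kidney (adenovirus-transformed) cells; 40 hr cpd, 37 °C; CellTiter-Glo ATP luminescence. Norm: DMSO = 0, 100 uM tamoxifen = 100% inhibition. Hill-fit AC50.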

[3] = Cell Viability - NIH 3T3 (AID 541); settings: NIH 3T3 cell viability, qHTS; activity change, negative = cytotoxicity: at 92.2 µM (top of the series); further: nearly all actives have a fitted effect of over 25% in size; further: potency means the concentration at half of the fitted maximal effect;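 on activity change, negative = cytotoxicity: plate controls were DMSO alone for no effect and tamoxifen positive control for full effect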
Summary of the method: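 NIH 3T3 mouse embryo fibroblasts (1000 cells/well) were plated in complete medium and treated with compound for 40 hr at 37 °C. Viability was read as intracellular ATP by CellTiter-Glo luminescence; AC50 values came from Hill-equation fits of concentration-response data.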

[4] = Cell Viability - H-4-II-E (AID 543); settings: H-4-II-E rat hepatoma viability; series mostly up to 92.2 µM; further: nearly all actives have a fitted effect of over 35% in size; further: potency means the concentration at half of the fitted maximal effect
Summary of the method: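 Rat hepatoma H-4-II-E cells (1500/well) were plated, incubated 5 hr at 37 °C, then exposed to compounds for 40 hr at 37 °C. Cellular ATP was read by CellTiter-Glo luminescence; AC50 came from Hill-equation fits of concentration-response data.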

[5] = Cellular Toxicity (caspase-3) Jurkat (AID 655); settings: Jurkat caspase-3 activation, luminescence; caspase-3 activation: at 92.2 µM (top of the series), DMSO = 0%, tamoxifen = 100%;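 further: cells exposed to compound for 16 h at 37 °C before reading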
Summary of the method: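 Luminescent caspase-3/7 readout (aminoluciferin substrate cleavage) in human T-cell leukemia Jurkat cells after 16 hr compound exposure. Concentration-response normalized to DMSO and 100 uM tamoxifen; AC50 by standard Hill equation.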

[6] = Cellular Toxicity (caspase-3) SHSY5Y (AID 657); settings: SH-SY5Y caspase-3 activation; series mostly up to 91.7 µM
Summary of the method: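 Luminescent caspase-3/7 readout (aminoluciferin release) in SH-SY5Y cells after 16 h compound exposure in complete medium. Activity scaled between DMSO basal and 10 uM staurosporine as 100%; concentration-response fitted to Hill equation for AC50.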

[7] = Cellular Toxicity (caspase-3) BJ (AID 658); settings: BJ fibroblasts, luminescence; Potency: caspase-3 activation; series mostly up to 91.7 µM
Summary of the method: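 Readout: Caspase-Glo 3/7 luminescence increase in BJ cells after 16 hr treatment at 37 °C. Staurosporine and tamoxifen served as positive controls; AC50 values came from Hill modelling of data normalized to DMSO and 10 uM staurosporine.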

[8] = Cellular Toxicity (caspase-3) MRC-5 (AID 659); settings: MRC-5 cells, luminescence, normalized: DMSO 0%, 10 µM staurosporine 100%; series mostly up to 91.7 µM
Summary of the method: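 Concentration-dependent caspase 3/7 activation is measured in human normal lung fibroblasts (MRC-5) following 16-hour treatment. AC50 values come from standard Hill-equation modeling of luminescence normalized to DMSO and 10 uM staurosporine.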

[9] = Cellular Toxicity (caspase-3) SK-N-SH (AID 661); settings: SK-N-SH caspase-3 activation, qHTS; caspase-3 activation: at 91.7 µM (top of the series), DMSO as zero, staurosporine as full
Summary of the method: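 SK-N-SH human neuroblastoma cells (1500/well) were treated with compounds for 16 hr at 37 °C in complete medium; caspase 3/7 activity was read by Caspase-Glo luminescence. AC50 came from Hill fits of data normalized to DMSO and 10 uM staurosporine.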

[10] = Cellular Toxicity (caspase-3) Hek293 (AID 664); settings: HEK293 caspase-3 activation, DMSO = 0%, 100 µM tamoxifen = 100%; at 92.2 µM (top of the series);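 further: cells exposed to compound for 16 h at 37 °C before readout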
Summary of the method: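 HEK293 cells were exposed to compounds in complete medium for 16 hr at 37 °C, then caspase-3/7 activity was read by Caspase-Glo 3/7 luminescence after 20 min at room temperature. Data normalized to DMSO and 100 uM tamoxifen; AC50 from Hill fits.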

[11] = Cellular Toxicity (caspase-3) NIH 3T3 (AID 666); settings: NIH 3T3 caspase-3 activation, apoptosis/toxicity; series mostly up to 92.2 µM;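 further: caspase signal read after 16 h compound exposure; 0% = DMSO basal and 100% = 100 µM tamoxifen stimulation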
Summary of the method: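 Mouse NIH 3T3 fibroblasts (1000 cells/well) were treated with compound for 16 hr at 37°C in complete medium; caspase-3/7 activity was read by Caspase-Glo luminescence. Normalized to DMSO and 100 uM tamoxifen; AC50 from Hill fits.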

[12] = MultiTox-Fluor Cytotoxicity Assay - LYMP1-001 - Dead Cells (AID 946); settings: LYMP1-001 lymphoblastoid cells, dead-cell protease fluorescence; series mostly up to 92.2 µM; further: potency means the concentration at half of the fitted maximal effect
Summary of the method: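 Seed 2500 LYMP1-001 cells/well, incubate 5 hr at 37 C; add compound, 16 hr at 37 C; add MultiTox-Fluor reagent, 60 min RT; read dead-cell fluorescence Ex/Em=485/520. Normalize to DMSO and 15 uM tetraoctylammonium bromide.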

[13] = Cell Viability - LYMP1-002 - Assay at 16 hr (AID 948); settings: LYMP1-002 lymphoblastoid cell viability; series mostly up to 92.2 µM; further: potency means the concentration at half of the fitted maximal effect;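 on activity change, negative = cytotoxicity: 0% = DMSO alone and full effect = 92 µM tetraoctylammonium bromide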
Summary of the method: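 LYMP1-002 human lymphoblastoid cells, 2500/well; 5 hr 37 C; cpd 16 hr 37 C; CellTiter-Glo 30 min RT; luminescence (ATP). Concentration-response, Hill-fit AC50. Pos ctrl tetraoctylammonium bromide.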

[14] = MultiTox-Fluor Cytotoxicity Assay - LYMP1-003 - Live Cells (AID 962); settings: LYMP1-003 lymphoblastoid cells, MultiTox-Fluor live-cell protease fluorescence; series mostly up to 92.2 µM; further: potency means the concentration at half of the fitted maximal effect
Summary of the method: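 LYMP1-003 human lymphoblastoid cells (2500/well) in complete medium were preincubated 5 hr at 37 C, then exposed to compounds for 16 hr at 37 C. Live-cell protease cleavage of GF-AFC read by fluorescence (Ex/Em 405/510); AC50 from Hill fits.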

[15] = Cell Viability - LYMP1-003 - Assay at 24 hr (AID 963); settings: LYMP1-003 lymphoblastoid cell viability; series mostly up to 92.2 µM; further: potency means the concentration at half of the fitted maximal effect
Summary of the method: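 Human lymphoblastoid LYMP1-003 cells (2500/well) were rested 5 hr at 37 C, then exposed to compounds in complete medium for 24 hr at 37 C. Cellular ATP was quantified by CellTiter-Glo luminescence, and AC50 values came from Hill fits of concentration-response data.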

[16] = Cell Viability - LYMP2-003 (AID 965); settings: LYMP2-003 lymphoblastoid cell viability; series mostly up to 92.2 µM;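 further: cells exposed to compounds for 24 h before reading; nearly all actives have a fitted effect of over 50% in size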; further: potency means the concentration at half of the fitted maximal effect;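 on activity change, negative = cytotoxicity: 0% = DMSO only and full effect = 92 µM tetraoctylammonium bromide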
Summary of the method: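 CellTiter-Glo luminescence (cellular ATP) after 24 h compound exposure at 37 C in complete medium; 2500 cells/well, 5 h settling beforehand. Concentration-response fitted to standard Hill equation for AC50. Tetraoctylammonium bromide served as positive control.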

[17] = Cell Viability - LYMP2-009 (AID 968); settings: LYMP2-009 lymphoblastoid cell viability; series mostly up to 92.2 µM; further: nearly all actives have a fitted effect of over 55% in size; further: potency means the concentration at half of the fitted maximal effect
[18] = Cell Viability - LYMP2-021 (AID 974); settings: LYMP2-021 lymphoblastoid cells viability; series mostly up to 92.2 µM;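 further: compound exposure lasts 24 hours at 37 °C; nearly all actives have a fitted effect of over 55% in size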; further: potency means the concentration at half of the fitted maximal effect; on activity change, negative = cytotoxicity: on the % scale 0 is the no-effect control and ±100 the full control effect
Summary of the method: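 Human lymphoblastoid cells (2500/well) were preincubated 5 hr at 37 C, then exposed to compounds for 24 hr at 37 C in complete medium. Intracellular ATP was read by CellTiter-Glo luminescence; AC50 came from Hill-equation fits of concentration-response data.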

[19] = Cell Viability - LYMP2-007 (AID 979); settings: LYMP2-007 lymphoblastoid cell viability; series mostly up to 92.2 µM;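 further: cells exposed to compound for 24 h before reading; nearly all actives have a fitted effect of over 60% in size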; further: potency means the concentration at half of the fitted maximal effect;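 on activity change, negative = cytotoxicity: 0% = DMSO only and the negative end = 92 µM tetraoctylammonium bromide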
Summary of the method: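 Human lymphoblastoid cells (2500/well) were plated in complete medium, incubated 5 hr at 37 C, then exposed to compounds for 24 hr at 37 C. Intracellular ATP was read by CellTiter-Glo luminescence after 30 min at room temperature; AC50 from Hill fits.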

[20] = Cell Viability - LYMP1-002 - Assay at 24 hr (AID 993); settings: LYMP1-002 lymphoblastoid cells viability; series mostly up to 92.2 µM; further: potency means the concentration at half of the fitted maximal effect; on activity change, negative = cytotoxicity: on the % scale 0 is the no-effect control and ±100 the full control effect
Summary of the method: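 Human lymphoblastoid LYMP1-002 cells, 2500/well in complete medium, were treated with compounds for 24 h at 37 C; intracellular ATP was read by CellTiter-Glo luminescence. AC50 values came from Hill-equation fits of qHTS concentration-response data.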

C=C(C)c1ccccc1
inactive: Potency [1] > 92 µM | Potency [2] > 92 µM | Potency [3] | Potency [4] | Potency [5] | Potency [6] | Potency [7] | outcome [8] | caspase-3 activation [9] 0.438% | caspase-3 activation [10] 0.697% | Potency [11] | Potency [12] | Potency [13] | Potency [14] | Potency [15] | Potency [16] | Potency [17] | Potency [18] | Potency [19] | Potency [20]

Nc1ccc2cc3ccccc3cc2c1
inactive: Potency [1] > 92 µM | Potency [2] > 92 µM | Potency [3] | Potency [4] | Potency [5] | Potency [6] | Potency [7] | outcome [8] | caspase-3 activation [9] -1.26% | caspase-3 activation [10] -0.457% | Potency [11] | Potency [12] | Potency [13] | Potency [14] | Potency [15] | Potency [16] | Potency [17] | Potency [18] | Potency [19] | Potency [20]

CCC(C)Nc1ccc(NC(C)CC)cc1 (stereo not drawn)
active: Potency [1] 3.09 µM | Potency [2] 19.3 µM | Potency [3] 5.01 µM | Potency [4] 6.31 µM | Potency [13] 15.8 µM | Potency [14] 12.6 µM | Potency [15] 12.6 µM | Potency [16] 10 µM | Potency [17] 3.98 µM | Potency [18] 3.98 µM | Potency [19] 5.01 µM | Potency [20] 15.8 µM
inactive: Potency [5] | Potency [6] | Potency [7] | outcome [8] | caspase-3 activation [9] -5.96% | caspase-3 activation [10] -12.1%

Cc1cc(O)c(C(C)(C)C)cc1Sc1cc(C(C)(C)C)c(O)cc1C
active: Potency [1] 16.3 µM | Potency [2] 33.7 µM | Potency [4] 25.1 µM | caspase-3 activation [10] 230% | Potency [12] 31.6 µM | Potency [13] 50.1 µM | Potency [14] 39.8 µM | Potency [15] 39.8 µM | Potency [16] 31.6 µM | Potency [17] 50.1 µM | Potency [18] 31.6 µM | Potency [19] 31.6 µM | Potency [20] 31.6 µM
inactive: Potency [11]

O=Cc1ccc(Cl)c(Cl)c1
inactive: Potency [2] > 92 µM | Potency [3] | Potency [4] | Potency [5] | Potency [6] | Potency [7] | outcome [8] | caspase-3 activation [9] 1.15% | caspase-3 activation [10] 1.45% | Potency [11] | Potency [12] | Potency [13] | Potency [14] | Potency [15] | Potency [16] | Potency [17] | Potency [18] | Potency [19] | Potency [20]

O=[N+]([O-])c1cc([N+](=O)[O-])c2ccc(S(=O)(=O)O)cc2c1O
inactive: Potency [1] > 92 µM | Potency [2] > 92 µM | Potency [3] | Potency [4] | Potency [5] | Potency [6] | Potency [7] | outcome [8] | caspase-3 activation [9] -1.51% | caspase-3 activation [10] 1.41% | Potency [11] | Potency [12] | Potency [13] | Potency [14] | Potency [15] | Potency [16] | Potency [17] | Potency [18] | Potency [19] | Potency [20]

O=C1OC2(c3cc(Br)c(O)c(Br)c3Oc3c2cc(Br)c(O)c3Br)c2c(Cl)c(Cl)c(Cl)c(Cl)c21
inactive: Potency [2] > 92 µM | Potency [5] | Potency [6] | Potency [7] | outcome [8] | caspase-3 activation [9] 0.172% | caspase-3 activation [10] -0.811% | Potency [11] | Potency [12] | Potency [13] | Potency [14] | Potency [15] | Potency [16] | Potency [18] | Potency [19] | Potency [20]
active: Potency [3] 25.1 µM
